Measured values published in PubChem BioAssay (Tox21).
Records with an inconclusive call do not appear. Activity calls are given as the source filed them. Calls follow the shape of the dose curve; as a rule, active = well fitted curve in the direction sought with a large enough effect in the repeat runs; inconclusive = weak or mixed curves; inactive = no such curve, though single readings can be large; an effect the other way counts as inactive or inconclusive.

How the values were obtained:
[1] = qHTS RealTime-Glo MT Cell Viability Assay in HEK293 cells - 32 hour (AID 1224868); details: RealTime-Glo luminescence; series mostly up to 76.8 µM; also: top concentration of the series differs between compounds; nearly all actives have a fitted effect of over 50% in size
How it was run: (§1)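 Luminescence generated by NanoLuc from substrate produced by living HEK293 cells served as the viability signal. Each value reflects the reading at its stated time point during continuous 40 h compound exposure at 37 C.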

[2] = A CellTox Green Cytotoxicity Assay to monitor cytotoxicity in HEK293 cells - 0 hour (AID 1224869); details: CellTox Green fluorescence; series mostly up to 76.8 µM; also: nearly all actives have a fitted effect of over 50% in size
How it was run: (§2)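 Cytotoxicity was tracked continuously in HEK293 cells by a DNA-binding dye excluded from viable cells. Compounds were transferred in DMSO 5 h after seeding; fluorescence was recorded at intervals up to 40 h.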

[3] = qHTS RealTime-Glo MT Cell Viability Assay in HepG2 cells - 40 hour (AID 1224870); details: RealTime-Glo luminescence; series mostly up to 76.8 µM; also: nearly all actives have a fitted effect of over 50% in size
How it was run: (§3)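 HepG2 cells mixed with RealTime-Glo MT reagents (NanoLuc plus cell-permeant prosubstrate) were seeded at 600 cells/well, incubated 5 h at 37 C/5% CO2, then pinned with compounds in DMSO; nonlytic luminescence tracked viability during 40 h treatment.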

[4] = qHTS RealTime-Glo MT Cell Viability Assay in HEK293 cells - 16 hour (AID 1224872); details: RealTime-Glo luminescence; series mostly up to 76.8 µM; also: top concentration of the series differs between compounds; nearly all actives have a fitted effect of over 50% in size
How it was run: as §1

[5] = qHTS RealTime-Glo MT Cell Viability Assay in HepG2 cells - 8 hour (AID 1224873); details: RealTime-Glo luminescence; series mostly up to 76.8 µM; also: nearly all actives have a fitted effect of over 55% in size
How it was run: as §3

[6] = qHTS RealTime-Glo MT Cell Viability Assay in HEK293 cells - 40 hour (AID 1224874); details: RealTime-Glo luminescence; max response: hits give low values; also: nearly all actives have a fitted effect of over 50% in size
How it was run: (§4)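 Nonlytic bioluminescent viability monitoring. HEK293 at 600 cells/well with reagent; 5 h settle; compound transfer by pintool; plates held at 37 C and read at set time points.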

[7] = A CellTox Green Cytotoxicity Assay to monitor cytotoxicity in HEK293 cells - 24 hour (AID 1224875); details: CellTox Green fluorescence; series mostly up to 76.8 µM; also: nearly all actives have a fitted effect of over 45% in size
How it was run: as §2

[8] = A CellTox Green Cytotoxicity Assay to monitor cytotoxicity in HepG2 cells - 16 hour (AID 1224876); details: CellTox Green fluorescence; series mostly up to 76.8 µM; also: nearly all actives have a fitted effect of over 45% in size
How it was run: (§5)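 Real-time, homogeneous cytotoxicity readout: dead-cell DNA staining by CellTox Green in HepG2 monolayers, fluorescence measured at timed intervals up to 40 h of continuous compound exposure.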

[9] = qHTS RealTime-Glo MT Cell Viability Assay in HepG2 cells - 32 hour (AID 1224877); details: RealTime-Glo luminescence; series mostly up to 76.8 µM; also: nearly all actives have a fitted effect of over 55% in size
How it was run: (§6)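 Tox21 10K library screened in qHTS format on HepG2 cells carrying RealTime-Glo reagents. Compounds were added after a 5 h preincubation, and the luminescent signal from continuous culture was measured repeatedly during 40 h treatment.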

[10] = A CellTox Green Cytotoxicity Assay to monitor cytotoxicity in HepG2 cells - 40 hour (AID 1224879); details: CellTox Green fluorescence; series mostly up to 76.8 µM; also: nearly all actives have a fitted effect of over 40% in size
How it was run: as §5

[11] = A CellTox Green Cytotoxicity Assay to monitor cytotoxicity in HepG2 cells - 32 hour (AID 1224883); details: CellTox Green fluorescence; series mostly up to 76.8 µM; also: nearly all actives have a fitted effect of over 50% in size
How it was run: as §5

[12] = A CellTox Green Cytotoxicity Assay to monitor cytotoxicity in HEK293 cells - 8 hour (AID 1224884); details: CellTox Green fluorescence; series mostly up to 76.8 µM; also: nearly all actives have a fitted effect of over 35% in size
How it was run: as §2

[13] = qHTS RealTime-Glo MT Cell Viability Assay in HepG2 cells - 16 hour (AID 1224885); details: RealTime-Glo luminescence; series mostly up to 76.8 µM; also: nearly all actives have a fitted effect of over 50% in size
How it was run: as §6

[14] = qHTS RealTime-Glo MT Cell Viability Assay in HEK293 cells - 24 hour (AID 1224886); details: RealTime-Glo luminescence; series mostly up to 76.8 µM
How it was run: as §1

[15] = qHTS RealTime-Glo MT Cell Viability Assay in HEK293 cells - 8 hour (AID 1224887); details: RealTime-Glo luminescence; series mostly up to 76.8 µM
How it was run: as §4

[16] = A CellTox Green Cytotoxicity Assay to monitor cytotoxicity in HEK293 cells - 16 hour (AID 1224888); details: CellTox Green fluorescence; series mostly up to 76.8 µM; also: nearly all actives have a fitted effect of over 35% in size
How it was run: as §2

[17] = qHTS RealTime-Glo MT Cell Viability Assay in HepG2 cells - 0 hour (AID 1224889); details: RealTime-Glo luminescence; series mostly up to 76.8 µM; also: nearly all actives have a fitted effect of over 50% in size
How it was run: as §6

[18] = A CellTox Green Cytotoxicity Assay to monitor cytotoxicity in HepG2 cells - 8 hour (AID 1224890); details: CellTox Green fluorescence; series mostly up to 76.8 µM; also: nearly all actives have a fitted effect of over 45% in size
How it was run: as §5

[19] = target: Androgen receptor (Homo sapiens) (UniProt P10275); assay: qHTS assay to identify small molecule antagonists of the androgen receptor (AR) signaling pathway using the MDA cell line in the presence of 0.5 nM R1881 (AID 1259243); details: MDA-kb2 MMTV-luciferase, R1881 0.5 nM, 16 h; series mostly up to 92.4 µM; also: nearly all actives have a fitted effect of over 50% in size
How it was run: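 Steps: seed MDA-kb2 cells, incubate 5 hr at 37C; pin-transfer compounds in DMSO; add R1881 to 0.5 nM final; incubate 16 hr; add ONE-Glo, wait 30 min at room temperature; read luminescence.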

[20] = qHTS assay to identify small molecule HDAC inhibitors - cell viability counter screen (AID 1259365); details: HCT-116 viability, CellTiter-Glo ATP luminescence, 2 h; series mostly up to 92.4 µM; also: nearly all actives have a fitted effect of over 50% in size
How it was run: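 Counter screen in wild-type HCT-116 cells: compounds dissolved in DMSO are pin-transferred onto overnight-plated cells and left 2hr at 37C. ATP-based CellTiter-Glo luminescence then measures viable cells.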
% is scaled to controls: 0 for no effect and ±100 for the full control effect.

Androgen receptor (Homo sapiens), sequence (P10275 whole entry, looked up): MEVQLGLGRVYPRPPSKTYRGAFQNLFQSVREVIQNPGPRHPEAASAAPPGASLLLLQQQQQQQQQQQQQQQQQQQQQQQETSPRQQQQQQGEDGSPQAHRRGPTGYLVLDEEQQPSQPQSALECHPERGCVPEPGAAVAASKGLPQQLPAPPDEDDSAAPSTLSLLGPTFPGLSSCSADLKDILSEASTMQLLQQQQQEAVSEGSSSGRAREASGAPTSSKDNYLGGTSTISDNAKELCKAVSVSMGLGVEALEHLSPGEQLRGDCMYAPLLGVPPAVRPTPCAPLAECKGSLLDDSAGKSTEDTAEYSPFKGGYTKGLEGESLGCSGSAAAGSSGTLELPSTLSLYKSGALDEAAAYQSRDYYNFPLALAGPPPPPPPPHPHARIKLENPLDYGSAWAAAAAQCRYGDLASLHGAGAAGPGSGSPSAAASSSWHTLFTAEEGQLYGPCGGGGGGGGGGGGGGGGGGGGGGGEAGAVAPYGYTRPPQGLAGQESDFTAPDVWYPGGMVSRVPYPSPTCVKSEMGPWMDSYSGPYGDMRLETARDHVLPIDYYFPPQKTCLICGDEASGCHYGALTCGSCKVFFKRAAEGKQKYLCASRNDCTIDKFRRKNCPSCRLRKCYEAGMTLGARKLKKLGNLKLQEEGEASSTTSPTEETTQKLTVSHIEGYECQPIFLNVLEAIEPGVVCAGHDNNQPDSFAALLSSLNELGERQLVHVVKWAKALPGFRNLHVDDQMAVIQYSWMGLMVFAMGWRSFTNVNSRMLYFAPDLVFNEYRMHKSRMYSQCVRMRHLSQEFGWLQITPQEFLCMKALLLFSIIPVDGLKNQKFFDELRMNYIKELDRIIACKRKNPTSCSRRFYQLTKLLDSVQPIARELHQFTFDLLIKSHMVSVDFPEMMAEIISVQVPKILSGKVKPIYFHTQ

Oc1c(I)cc(I)cc1I
inactive: Potency [1] | Potency [2] | Potency [3] | Potency [4] | Potency [5] | max response [6] -25% | Potency [7] | Potency [8] | Potency [9] | Potency [10] | Potency [11] | Potency [12] | Potency [13] | Potency [14] | Potency [15] | Potency [16] | Potency [17] | Potency [18] | Potency [19] | outcome [20]
